Inconclusive results are not listed. Activity calls are given as the source filed them. Rule for the calls: active = hit-call score of the fitted dose curve at least 0.9, where 1 is the maximum; inconclusive = response in the unintended direction; inactive = score below 0.9.

For the assay, the target named is human Thyroid Receptor alpha (THRa1), THRA (gene 7067) (UniProt P10827). Put plainly: ATG_THRa1_TRANS: Attagene TRANS-FACTORIAL HepG2 Assay for human Thyroid Receptor alpha (THRa1) (AID 2283014). The protocol: ATG_TRANS is a cell-based, multiplexed-readout assay that uses HepG2, a human liver cell line, with measurements taken at 24 hours after chemical dosing in a 24-well plate.ATG_THRa1_TRANS is one of 30 assay component(s) measured or calculated from the ATG_TRANS assay. It is designed to make measurements of mRNA induction, a form of inducible reporter, as detected with fluorescence intensity signals by Reverse transcription polymerase chain reaction (RT-PCR) and Capillary electrophoresis technology.Data from the assay component ATG_THRa1_TRANS was analyzed into 1 assay endpoint. This assay endpoint, ATG_THRa1_TRANS, was analyzed in the positive analysis fitting direction relative to DMSO as the negative control and baseline of activity. Using a type of inducible reporter, measures of mRNA for gain-of-signal activity can be used to understand the reporter gene at the transcription factor-level as they relate to the gene THRA. Furthermore, this assay endpoint can be referred to as a primary readout, because this assay has produced multiple assay endpoints where this one serves a reporter gene function. To generalize the intended target to other relatable targets, this assay endpoint is annotated to the nuclear receptor intended target family, where the subfamily is non-steroidal.
Chain of human Thyroid Receptor alpha (THRa1), THRA (gene 7067) (P10827 whole entry, looked up): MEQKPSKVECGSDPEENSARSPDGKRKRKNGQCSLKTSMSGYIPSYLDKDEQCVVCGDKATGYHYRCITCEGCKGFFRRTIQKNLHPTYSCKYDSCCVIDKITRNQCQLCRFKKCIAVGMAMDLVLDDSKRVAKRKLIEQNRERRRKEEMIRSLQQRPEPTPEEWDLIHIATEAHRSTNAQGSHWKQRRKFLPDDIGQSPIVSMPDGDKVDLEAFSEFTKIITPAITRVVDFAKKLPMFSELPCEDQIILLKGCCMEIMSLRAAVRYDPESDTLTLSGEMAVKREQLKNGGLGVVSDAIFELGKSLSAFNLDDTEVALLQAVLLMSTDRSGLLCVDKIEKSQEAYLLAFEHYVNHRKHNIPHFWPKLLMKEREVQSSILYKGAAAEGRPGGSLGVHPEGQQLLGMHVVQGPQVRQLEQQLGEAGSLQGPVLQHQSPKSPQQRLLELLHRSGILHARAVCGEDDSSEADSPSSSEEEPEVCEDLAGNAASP
Human liver HepG2 cells are transiently transfected with multiple reporter transcription units (MRTUs) in 6-well plates using FuGene 6 reagent (Roche; 3 ml FuGene/1 mg DNA). The MRTU constructs are regulated by a cis-regulating element (promoter). […] A major difference between the CIS and TRANS system is that in CIS activities of endogenous TFs are measured, whereas the TRANS assay evaluates changes in activities of exogenous, chimeric NR-Gal4 proteins. […] At the end of 24 hour incubation, total RNA was isolated using TriZol reagent (Invitrogen). The isolated RNA is then reverse-transcribed using oligo(dT) primer and Mo-MLV reverse transcriptase (Invitrogen) with DNAse I (Ambion) treatment for 30 min. The one-tenth of the produced cDNA was amplified by PCR using Taq DNA polymerase (Invitrogen) and two reporter sequence-specific primers. The PCR products were fluorescently labeled by primer extension with 6-arboxyfluorescein (6-FAM) 5'-labeled reporter sequence-specific primer (2 min at 95 C, 20 s at 68 C and 10 min at 72 C) and these products were digested with 5U of HpaI (New England Biolabs) for 2h at 37 C. The fragments were purified using Qiaquick PCR columns (Qiagen), analyzed on an ABI 3130xL genetic analyzer (Applied Biosystems) with peak positions identified by using a set of X-rhodamine (ROX)-labeled MapMarker1000 molecular weight standards (BioVentures). The raw capillary electrophoresis data was processed using Attagraph software (Attagene).
On to `CC1(C)[C@H](C(=O)O[C@H](C#N)c2cccc(Oc3ccccc3)c2)[C@@H]1/C=C(\Cl)C(F)(F)F`, for which the call was inactive.
Still for that read-out and setting: with `CN(C)CCN(C)C` the entry was “inactive”; with `COC(F)(C(F)(F)C(F)(F)F)C(F)(C(F)(F)F)C(F)(F)F` (stereo not given), “inactive”; with `Oc1cc(Cl)c(Cl)cc1Cl`, “inactive”.
As to `c1ccc(-c2cccc(-c3ccccc3)c2)cc1`, the result was inactive.
On the same count and under the same terms, with `CC(=O)CN(CC(C)=O)N=O` the entry was “inactive”; with `CC(C)(C)c1cc([N+](=O)[O-])cc(C(C)(C)C)c1O`, “inactive”.
The same measure, in the same setting: with `O=C(NC(=O)c1c(F)cccc1F)Nc1ccc(Cl)cc1` the entry was “inactive”.
`O=C(Nc1ccc(Br)cc1)c1cc(Br)cc(Br)c1O`: the call was inactive.
Same read-out and setting: with `CNC(=O)O/N=C/C(C)(C)S(C)(=O)=O` the entry was “inactive”; with `C#CCO`, “inactive”.
Still for that read-out and setting: the entry for `O=C(O)c1cc(I)cc(I)c1I` is “inactive”; for `CC(=O)C(F)(F)C(F)(F)F` it is “inactive”; for `CC(c1ccc(O)cc1)c1ccc(O)cc1` it is “inactive”.
The same measure, in the same setting: with `CC(C)[C@H](C(=O)OC(C#N)c1cccc(Oc2ccccc2)c1)c1ccc(OC(F)F)cc1` (stereo not given in full) the entry was “inactive”; with `O=C/C(Cl)=C(/Cl)C(=O)O`, “inactive”; with `CC(C)C(C)(N)C#N` (stereo not given), “inactive”.
With `Brc1c(Br)c(Br)c(Oc2c(Br)c(Br)c(Br)c(Br)c2Br)c(Br)c1Br`, the result was inactive.
Same read-out and setting: the entry for `Cc1ccc(CCl)cc1` is “inactive”.
A word on the AC50: it is the concentration at which the activity in the assay is half-maximal. Turning to `Oc1c(Br)cc(Br)cc1Br`, the AC50 is 100 µM (active).
In the case of `COc1ccc(N)cc1`, the molecule was classed as inactive.
On the same count and under the same terms, with `CN(N=O)c1ccc([N+](=O)[O-])cc1` the entry was “inactive”; with `CCOC(=O)c1ccccc1S(=O)(=O)NC(=O)Nc1nc(Cl)cc(OC)n1`, “inactive”.
On the same count and under the same terms, with `CC(C)(c1ccc(O)c(-c2ccccc2)c1)c1ccc(O)c(-c2ccccc2)c1` the entry was “inactive”; with `CC(O)(CS(=O)(=O)c1ccc(F)cc1)C(=O)Nc1ccc(C#N)c(C(F)(F)F)c1` (stereo not given), “inactive”; with `C=C(C)[C@@H]1CC=C(C=O)CC1`, “inactive”.
`O=C(NC(=O)c1c(F)cccc1F)Nc1cc(Cl)c(OC(F)(F)C(F)C(F)(F)F)cc1Cl` (stereo not given): the molecule was called inactive.
On the same count and under the same terms, the entry for `COC(=O)c1cc(Oc2ccc(Cl)cc2Cl)ccc1[N+](=O)[O-]` is “inactive”.
Regarding `C=CCOC(N)=O`, the molecule was classed as inactive.
Same read-out and setting: with `Cc1ccccc1OP(=O)(Oc1ccccc1)Oc1ccccc1` the entry was “inactive”.
For the molecule `O=C(O)COc1cc(Cl)c(Cl)cc1Cl`, the result was inactive.
On the same count and under the same terms, the entry for `Brc1ccc(Br)cc1` is “inactive”; for `CCCCN(CCCC)C(=S)S` it is “inactive”; for `Clc1ccc(C(Cl)(Cl)Cl)cn1` it is “inactive”.
On the same count and under the same terms, with `CCOP(=S)(OCC)OP(=S)(OCC)OCC` the entry was “inactive”.
The same measure, in the same setting: the entry for `C=CCN=C=S` is “inactive”.
Turning to `O=C(CCl)Nc1ccccc1`, the molecule was classed as inactive.
On to `O=S1(=O)OC(c2cc(Br)c(O)c(Br)c2)(c2cc(Br)c(O)c(Br)c2)c2ccccc21`, for which the call was inactive.
Take `O=NN1CCOCC1`: the molecule was called inactive.
Still for that read-out and setting: the entry for `Cc1cc(Cl)ccc1OCCCC(=O)O` is “inactive”.
